We go through 40 targets from the supplement of paper PMC11001985.

Unmarked numbers belong to inactive results.

Sequence of UniProt P12956 (P12956 whole entry): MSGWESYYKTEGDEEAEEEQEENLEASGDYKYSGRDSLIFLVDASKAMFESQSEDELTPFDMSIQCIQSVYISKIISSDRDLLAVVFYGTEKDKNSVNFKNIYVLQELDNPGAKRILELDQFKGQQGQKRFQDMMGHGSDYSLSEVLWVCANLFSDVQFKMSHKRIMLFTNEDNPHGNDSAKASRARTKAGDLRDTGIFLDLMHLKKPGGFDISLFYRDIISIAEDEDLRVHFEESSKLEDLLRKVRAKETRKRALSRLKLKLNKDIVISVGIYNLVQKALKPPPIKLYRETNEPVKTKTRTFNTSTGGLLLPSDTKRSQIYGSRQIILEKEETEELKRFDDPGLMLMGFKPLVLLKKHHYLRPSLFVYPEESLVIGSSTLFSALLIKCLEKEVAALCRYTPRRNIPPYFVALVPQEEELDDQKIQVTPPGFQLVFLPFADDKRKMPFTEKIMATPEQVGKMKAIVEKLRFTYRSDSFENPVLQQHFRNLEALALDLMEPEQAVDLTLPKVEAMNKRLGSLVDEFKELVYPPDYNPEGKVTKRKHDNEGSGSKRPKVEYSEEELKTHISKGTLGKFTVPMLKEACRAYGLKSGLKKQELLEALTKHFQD
Sequence of UniProt P10586 (P10586 whole entry): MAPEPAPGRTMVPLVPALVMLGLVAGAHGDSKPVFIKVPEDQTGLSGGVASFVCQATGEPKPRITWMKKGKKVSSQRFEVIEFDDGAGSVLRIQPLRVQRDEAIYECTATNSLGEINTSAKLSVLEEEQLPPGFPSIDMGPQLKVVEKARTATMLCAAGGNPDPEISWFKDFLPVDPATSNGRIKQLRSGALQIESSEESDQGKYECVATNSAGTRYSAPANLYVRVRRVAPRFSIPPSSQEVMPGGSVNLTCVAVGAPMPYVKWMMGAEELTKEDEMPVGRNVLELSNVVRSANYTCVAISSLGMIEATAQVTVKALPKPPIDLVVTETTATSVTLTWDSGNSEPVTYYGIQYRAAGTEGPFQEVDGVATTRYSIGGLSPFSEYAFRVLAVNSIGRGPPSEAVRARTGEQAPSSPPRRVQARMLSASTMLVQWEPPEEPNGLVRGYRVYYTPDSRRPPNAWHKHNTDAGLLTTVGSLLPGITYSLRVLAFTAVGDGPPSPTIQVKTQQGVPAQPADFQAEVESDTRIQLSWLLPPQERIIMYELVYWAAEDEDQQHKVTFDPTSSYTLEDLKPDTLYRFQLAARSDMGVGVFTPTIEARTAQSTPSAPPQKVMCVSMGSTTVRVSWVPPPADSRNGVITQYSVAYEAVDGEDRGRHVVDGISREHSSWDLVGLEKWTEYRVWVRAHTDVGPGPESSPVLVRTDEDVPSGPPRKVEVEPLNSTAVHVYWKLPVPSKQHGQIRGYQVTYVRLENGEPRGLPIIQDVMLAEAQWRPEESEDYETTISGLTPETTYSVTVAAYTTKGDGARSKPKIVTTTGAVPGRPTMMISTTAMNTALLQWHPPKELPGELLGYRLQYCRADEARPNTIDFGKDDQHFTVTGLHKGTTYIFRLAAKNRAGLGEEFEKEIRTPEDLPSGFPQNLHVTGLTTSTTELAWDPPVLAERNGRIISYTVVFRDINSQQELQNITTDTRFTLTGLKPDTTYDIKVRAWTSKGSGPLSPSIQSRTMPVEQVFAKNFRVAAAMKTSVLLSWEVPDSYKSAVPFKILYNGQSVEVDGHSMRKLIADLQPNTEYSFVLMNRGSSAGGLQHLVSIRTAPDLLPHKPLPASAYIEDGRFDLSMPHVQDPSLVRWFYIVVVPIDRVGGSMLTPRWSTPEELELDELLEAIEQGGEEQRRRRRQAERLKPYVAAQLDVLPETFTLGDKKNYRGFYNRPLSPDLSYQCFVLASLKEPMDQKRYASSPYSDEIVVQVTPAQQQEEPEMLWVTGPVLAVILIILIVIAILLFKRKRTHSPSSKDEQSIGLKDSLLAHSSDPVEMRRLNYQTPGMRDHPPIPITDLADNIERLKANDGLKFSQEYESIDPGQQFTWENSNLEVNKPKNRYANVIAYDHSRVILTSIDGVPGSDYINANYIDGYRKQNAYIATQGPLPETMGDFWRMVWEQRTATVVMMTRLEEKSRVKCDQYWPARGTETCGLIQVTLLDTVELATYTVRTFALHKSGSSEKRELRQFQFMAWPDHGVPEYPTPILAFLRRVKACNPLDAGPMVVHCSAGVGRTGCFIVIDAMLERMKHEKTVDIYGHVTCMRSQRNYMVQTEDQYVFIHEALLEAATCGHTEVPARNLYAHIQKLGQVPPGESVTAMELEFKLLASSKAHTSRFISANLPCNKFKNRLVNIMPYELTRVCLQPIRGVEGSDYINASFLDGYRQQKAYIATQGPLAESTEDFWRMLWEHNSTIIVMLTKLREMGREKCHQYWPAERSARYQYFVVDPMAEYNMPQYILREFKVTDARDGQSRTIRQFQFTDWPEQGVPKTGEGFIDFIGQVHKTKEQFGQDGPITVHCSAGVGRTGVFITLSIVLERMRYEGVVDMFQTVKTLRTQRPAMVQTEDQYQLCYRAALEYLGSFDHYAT
Sequence of UniProt Q9Y6N7 (Q9Y6N7 whole entry): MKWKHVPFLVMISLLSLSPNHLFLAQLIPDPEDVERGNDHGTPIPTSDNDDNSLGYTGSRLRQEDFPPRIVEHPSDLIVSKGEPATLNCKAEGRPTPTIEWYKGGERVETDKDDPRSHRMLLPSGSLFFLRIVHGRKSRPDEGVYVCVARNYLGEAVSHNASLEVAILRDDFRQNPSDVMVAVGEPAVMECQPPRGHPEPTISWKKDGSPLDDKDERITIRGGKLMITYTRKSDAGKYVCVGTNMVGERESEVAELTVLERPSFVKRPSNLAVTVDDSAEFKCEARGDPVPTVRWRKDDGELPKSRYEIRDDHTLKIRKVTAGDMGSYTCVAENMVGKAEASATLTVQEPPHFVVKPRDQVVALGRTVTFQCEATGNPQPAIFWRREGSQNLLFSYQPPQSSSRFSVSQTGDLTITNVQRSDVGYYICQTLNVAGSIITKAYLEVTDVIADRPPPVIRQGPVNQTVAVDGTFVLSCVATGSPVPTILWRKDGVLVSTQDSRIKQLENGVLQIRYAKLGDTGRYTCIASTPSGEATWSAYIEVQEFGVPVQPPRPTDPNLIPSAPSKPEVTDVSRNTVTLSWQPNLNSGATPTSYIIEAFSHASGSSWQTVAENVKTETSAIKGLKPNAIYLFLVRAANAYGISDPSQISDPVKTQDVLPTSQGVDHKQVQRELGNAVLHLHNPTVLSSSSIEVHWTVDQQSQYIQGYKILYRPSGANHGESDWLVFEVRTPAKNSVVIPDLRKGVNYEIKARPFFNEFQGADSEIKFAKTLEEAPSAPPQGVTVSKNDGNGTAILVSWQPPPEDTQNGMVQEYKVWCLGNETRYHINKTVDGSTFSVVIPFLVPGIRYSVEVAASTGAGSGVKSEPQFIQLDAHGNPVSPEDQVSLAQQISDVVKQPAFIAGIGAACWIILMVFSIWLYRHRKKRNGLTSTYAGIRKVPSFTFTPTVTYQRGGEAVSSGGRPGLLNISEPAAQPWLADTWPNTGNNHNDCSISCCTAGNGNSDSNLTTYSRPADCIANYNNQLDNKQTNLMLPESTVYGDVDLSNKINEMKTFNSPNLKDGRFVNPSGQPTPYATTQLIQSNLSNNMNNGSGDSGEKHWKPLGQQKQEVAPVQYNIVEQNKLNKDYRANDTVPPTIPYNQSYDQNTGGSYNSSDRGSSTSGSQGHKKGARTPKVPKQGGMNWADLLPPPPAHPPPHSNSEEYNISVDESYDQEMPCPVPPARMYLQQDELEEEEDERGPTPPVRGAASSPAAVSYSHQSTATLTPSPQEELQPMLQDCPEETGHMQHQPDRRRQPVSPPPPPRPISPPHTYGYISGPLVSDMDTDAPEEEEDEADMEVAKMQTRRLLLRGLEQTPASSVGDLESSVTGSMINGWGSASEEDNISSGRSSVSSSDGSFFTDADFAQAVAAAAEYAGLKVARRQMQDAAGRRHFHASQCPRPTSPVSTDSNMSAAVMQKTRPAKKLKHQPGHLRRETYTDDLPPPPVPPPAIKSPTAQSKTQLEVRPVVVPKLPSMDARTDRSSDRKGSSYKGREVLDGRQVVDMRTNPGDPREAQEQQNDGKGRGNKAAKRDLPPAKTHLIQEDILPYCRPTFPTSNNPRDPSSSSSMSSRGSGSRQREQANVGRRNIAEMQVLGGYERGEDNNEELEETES
Sequence of UniProt Q6EMK4 (Q6EMK4 whole entry, looked up): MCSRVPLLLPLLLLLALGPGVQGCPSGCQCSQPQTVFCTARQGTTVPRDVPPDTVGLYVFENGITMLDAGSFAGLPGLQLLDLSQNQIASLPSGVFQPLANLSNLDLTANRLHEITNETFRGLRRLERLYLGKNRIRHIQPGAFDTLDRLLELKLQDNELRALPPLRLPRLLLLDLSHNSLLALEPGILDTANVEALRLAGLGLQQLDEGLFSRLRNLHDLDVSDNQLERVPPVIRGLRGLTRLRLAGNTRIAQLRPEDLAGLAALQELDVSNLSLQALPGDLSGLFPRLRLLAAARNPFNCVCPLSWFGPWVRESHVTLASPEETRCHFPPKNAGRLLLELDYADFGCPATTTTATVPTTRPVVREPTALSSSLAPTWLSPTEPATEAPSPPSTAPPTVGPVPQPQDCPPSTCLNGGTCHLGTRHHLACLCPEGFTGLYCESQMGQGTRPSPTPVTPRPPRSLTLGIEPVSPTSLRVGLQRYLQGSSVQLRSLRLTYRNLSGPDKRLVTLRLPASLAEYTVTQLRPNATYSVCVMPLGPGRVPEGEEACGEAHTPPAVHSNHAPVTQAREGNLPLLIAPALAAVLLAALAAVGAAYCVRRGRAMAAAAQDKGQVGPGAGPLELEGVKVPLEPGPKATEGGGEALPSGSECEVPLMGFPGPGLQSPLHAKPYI
Sequence of UniProt P60174 (P60174 whole entry): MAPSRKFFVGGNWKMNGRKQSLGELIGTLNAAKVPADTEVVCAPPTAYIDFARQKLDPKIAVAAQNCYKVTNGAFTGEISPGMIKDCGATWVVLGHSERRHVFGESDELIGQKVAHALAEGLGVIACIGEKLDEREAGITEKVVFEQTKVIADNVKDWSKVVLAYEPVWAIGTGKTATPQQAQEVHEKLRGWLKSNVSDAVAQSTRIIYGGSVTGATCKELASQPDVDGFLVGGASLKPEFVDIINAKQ

Compound in this assay: C#CCNC(=O)CCSSCCC(=O)NCCc1ccc(C=O)c(C=O)c1
Put plainly: lysine labeling ratio R10:1 (500 µM / 50 µM probe), SILAC-ABPP in living cells; higher = lower intrinsic lysine reactivity toward the probe, active = 2 or less. To be noted: HeLa; probe concentrations 500 vs 50 µM. The procedure, abridged:
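Forward and reverse SILAC label swaps were used with living light and heavy HeLa cells in PBS at room temperature, which were given an alkyne-tagged, disulfide-linked lysine probe at 50 µM or 500 µM. R is the per-lysine filtered median high-probe/low-probe MS1 peptide ratio, with the median then taken across both swap directions. Values are limited to 20.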
For the target “PLXNB2 (lysine site: K1121) (UniProt O15031)”, the “lysine labeling ratio R10:1” value is 0.81 (active).

With “TPI1 (lysine site: K188) (UniProt P60174)”, the “lysine labeling ratio R10:1” value is 4.28.

For “XRCC6 (lysine site: K189) (UniProt P12956)”, the “lysine labeling ratio R10:1” value was 4.

Consider UniProt Q8WXI7 (lysine site: K13558), for which the “lysine labeling ratio R10:1” value is 5.1.

With “PTPRF (lysine site: K994) (UniProt P10586)”, the “lysine labeling ratio R10:1” value was 4.54.

Take “CCT2 (lysine site: K522) (UniProt P78371)”: the “lysine labeling ratio R10:1” value is 3.39.

Regarding UniProt Q86V81 (lysine site: K134), the “lysine labeling ratio R10:1” value is 4.23.

For “PTPRF (lysine site: K1016) (UniProt P10586)”, the “lysine labeling ratio R10:1” value is 3.97.

With “MYH9 (lysine site: K202) (UniProt P35579)”, the “lysine labeling ratio R10:1” value is 1.58 (active).

As for “DSG2 (lysine site: K406) (UniProt Q14126)”, the “lysine labeling ratio R10:1” value was 3.75.

As for “IGF2R (lysine site: K1576) (UniProt P11717)”, the “lysine labeling ratio R10:1” value was 0.605 (active).

In the case of UniProt P62244 (lysine site: K88), the “lysine labeling ratio R10:1” value is 1.79 (active).

As for “CCT3 (lysine site: K203) (UniProt P49368)”, the “lysine labeling ratio R10:1” value is 4.58.

Regarding UniProt P23352 (lysine site: K411), the “lysine labeling ratio R10:1” value is 2.12.

For “PPT1 (lysine site: K191) (UniProt P50897)”, the “lysine labeling ratio R10:1” value is 1.31 (active).

On to “AGRN (lysine site: K77) (UniProt O00468)”, for which the “lysine labeling ratio R10:1” value is 1.69 (active).

Turning to “ANXA3 (lysine site: K154) (UniProt P12429)”, the “lysine labeling ratio R10:1” value is 3.32.

As for “TAGLN2 (lysine site: K171) (UniProt P37802)”, the “lysine labeling ratio R10:1” value is 8.2.

Regarding “GANAB (lysine site: K491) (UniProt Q14697)”, the “lysine labeling ratio R10:1” value is 1.12 (active).

UniProt Q8N441 (lysine site: K34): the “lysine labeling ratio R10:1” value was 3.03.

With “DDX3X (lysine site: K264) (UniProt O00571)”, the “lysine labeling ratio R10:1” value was 1.78 (active).

For the target “ITGAV (lysine site: K581) (UniProt P06756)”, the “lysine labeling ratio R10:1” value was 0.709 (active).

For “ITGA3 (lysine site: K100) (UniProt P26006)”, the “lysine labeling ratio R10:1” value is 2.42.

For “RPL5 (lysine site: K283) (UniProt P46777)”, the “lysine labeling ratio R10:1” value was 1.68 (active).

In the case of UniProt P04439 (lysine site: K92), the “lysine labeling ratio R10:1” value is 3.31.

On to “HMGN2 (lysine site: K18) (UniProt P05204)”, for which the “lysine labeling ratio R10:1” value was 2.09.

Take FH (lysine site: K80) (UniProt P07954): the “lysine labeling ratio R10:1” value was 1.86 (active).

In the case of “VASN (lysine site: K333) (UniProt Q6EMK4)”, the “lysine labeling ratio R10:1” value is 1.84 (active).

As to “GALNT7 (lysine site: K648) (UniProt Q86SF2)”, the “lysine labeling ratio R10:1” value was 1.92 (active).

Take “SDCBP (lysine site: K124) (UniProt O00560)”: the “lysine labeling ratio R10:1” value was 1.6 (active).

In the case of “ROBO1 (lysine site: K490) (UniProt Q9Y6N7)”, the “lysine labeling ratio R10:1” value is 2.81.

For “TFRC (lysine site: K344) (UniProt P02786)”, the “lysine labeling ratio R10:1” value was 9.15.

On to “SPTAN1 (lysine site: K30) (UniProt Q13813)”, for which the “lysine labeling ratio R10:1” value was 5.74.

In the case of UniProt Q15149 (lysine site: K3285), the “lysine labeling ratio R10:1” value is 4.73.

“CPNE1 (lysine site: K73) (UniProt Q99829)”: the “lysine labeling ratio R10:1” value is 2.97.

“SERBP1 (lysine site: K68) (UniProt Q8NC51)”: the “lysine labeling ratio R10:1” value was 5.36.

Regarding “KIAA1549 (lysine site: K1195) (UniProt Q9HCM3)”, the “lysine labeling ratio R10:1” value was 2.77.

For the target “XRCC6 (lysine site: K238) (UniProt P12956)”, the “lysine labeling ratio R10:1” value is 0.959 (active).

Consider “PDIA3 (lysine site: K129) (UniProt P30101)”, for which the “lysine labeling ratio R10:1” value was 1.94 (active).

With “ACTN1 (lysine site: K741) (UniProt P12814)”, the “lysine labeling ratio R10:1” value was 1.15 (active).
